# Test results: PubChem BioAssay (NCI)
# About 83,000 compounds went through this panel and 20% of them were active in at least one assay; those are over-represented in the sample as a whole.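 Testing used 96-well plates and a 48-hour single-concentration exposure. Example: -40 means 40% of the starting cells died.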 Active and inactive are the calls of the source. Rule for the calls: active = growth percent below 10; inactive = the rest.
# System: HL-60(TB) leukemia
# Assay: NCI-60 one-dose screen, 48 h (100 = growth as untreated, 0 = no growth, -100 = all killed)
# Details: 10 µM unless noted
row,Compound,growth
1,COc1ccc(-c2nnc(-c3ccc4c(c3)nc(-c3ccccc3)n4C3CCCCC3)o2)cc1,17.2% (inactive)
2,NC(=O)c1cccc(-n2ccc3cc(NC(=O)Nc4cc(C(F)(F)F)cc(C(F)(F)F)c4)ccc32)n1,39.3% (inactive)
3,COc1ccc(C2=C/C(=C\c3ccccc3O)C(=O)N2Cc2ccccc2)cc1,40.9% (inactive)
4,COc1cccc(C2C3=C(COC3=O)N(CCO)c3cc4c(cc32)OCO4)c1 (stereo not given),-2.69% (active)
5,Nc1c(C(=O)Nc2cccc3cnccc23)sc2nc3c(cc12)CN(Cc1ccccc1)CC3,101% (inactive)
6,Nc1cccc(-c2ccc(COc3ccc(CC4SC(=O)NC4=O)cc3)cc2)c1 (stereo not given),43.4% (inactive)
7,CCNc1nc(N2CC(=O)Nc3cc(OC)ccc32)c2ccccc2n1,-4.51% (active)
8,COC(=O)[C@]12CC[C@@H](C)[C@H](C)[C@@H]1C1=CC[C@@H]3[C@@]4(C)C(C=O)=C[C@@](C)(COC(C)=O)C4=CC[C@@]3(C)[C@]1(C)CC2,-53.1% (active)
9,COCCOCCCl,110% (inactive)
10,Nn1c(-c2ccc(Cl)cc2)nc2c(-c3ccc(Cl)cc3)nc3ccc(Cl)cc3c2c1=O,43.4% (inactive)
11,O=C1/C=C/[C@@H](O)[C@@H]2C[C@@H](O)C[C@H]2/C=C/CCC[C@@H](O)CCO1,123% (inactive)
12,COc1cc(C(=O)/C=C/c2c(-c3ccc(F)cc3)nc3ncccn23)cc(OC)c1OC,30.9% (inactive)
13,COc1cc(NS(=O)(=O)c2ccc(N)cc2)ncn1,105% (inactive)
14,CC(=O)Nc1cc(C(c2ccccc2)c2ccccc2)cc(C(c2ccccc2)c2ccccc2)c1C,53.1% (inactive)
15,c1ccc(-c2nc(Nc3ccc(-c4nc5ccccc5[nH]4)cc3)nc(N3CCOCC3)n2)cc1,-32.7% (active)
16,COc1cc(C#Cc2ccc(=O)oc2C#Cc2ccccc2)cc(OC)c1OC,34.2% (inactive)
17,COc1cccc(/C=C2\Oc3cc(OCCN4CCCC4)ccc3C2=O)c1,99.6% (inactive)
18,O=C(CSc1nc2ccc([N+](=O)[O-])cc2[nH]1)Nc1cccc([N+](=O)[O-])c1,57.5% (inactive)
19,COc1cnc2c(c1)C(=O)c1c-2n(CCCN2CCN(CCO)CC2)c(=O)c2cc([N+](=O)[O-])ccc12,12.7% (inactive)
20,O=S(=O)(/N=c1/n(-c2ccccc2)nc2n1CCN2C1=NCCN1)c1ccc(-c2ccccc2)cc1,136% (inactive)
21,O=C(C=P(c1ccccc1)(c1ccccc1)c1ccccc1)CCl,-39.8% (active)
22,C#CC(F)(F)[C@]1(O)CC[C@H]2[C@@H]3CCC4=CC(=O)CCC4=C3[C@@H](c3ccc(C(C)=O)cc3)C[C@@]21C,-62.6% (active)
23,CCCCNC(=O)c1cc(NCc2cc(O)ccc2O)ccc1O,3.56% (active)
24,O=C(N/N=C\c1cc(Cl)ccc1O)N/N=C/c1cc(Cl)ccc1O,6.64% (active)
25,N#Cc1c(-c2ccccc2)cc(-c2ccc(Nc3nc(Nc4ccc(F)cc4)nc(Nc4ccc(F)cc4)n3)cc2)nc1N,14.2% (inactive)
26,C=C(C)[C@H]1CC/C(C)=C/CC[C@]2(C)O[C@H]2CC/C(COC(C)=O)=C\C1=O,117% (inactive)
27,COc1ccc2c(/C=C3/C(=O)NC(=S)NC3C)cc(=O)oc2c1 (stereo not given),90.5% (inactive)

row,Compound,growth
1,Cc1ccccc1N=C(N)Nc1ccccc1C (tested in a mixture with another compound),-25% (active)
2,C#CCNCCN1C(=O)c2ccc3c4c(ccc(c24)C1=O)C(=O)N(CCNCC#C)C3=O,-18.4% (active)
3,Cc1cccc[n+]1CCC[n+]1ccccc1C,86.4% (inactive)
4,Cn1ncc(Cl)c1-c1cc(C(=O)N[C@H](CN)Cc2ccc(F)c(F)c2)oc1Cl,-35.6% (active)
5,Cc1ncc([N+](=O)[O-])n1CCOc1ccc(C(=O)/C=C/c2ccc(C(F)(F)F)cc2)cc1,54.3% (inactive)
6,CCCCCCC/C(=N\N=C(N)N)c1ccc(O)cc1,6.11% (active)
7,NNc1ncnc2c1ncn2C1OC(CO)C(O)C1O (stereo not given),34.8% (inactive)
8,Nc1ncc(-c2ccc3ncnc(N4CCc5cc(F)c(Cl)cc54)c3c2)cc1C=O,2.72% (active)
9,CCCCSc1ccc2nc(-c3ccc(OCCCN=C(N)N)cc3)cn2c1,41.1% (inactive)
10,C#CCN1C(=O)/C(=c2\sc3n(c2=O)C2C(NN=3)N(CC)C(=O)N2CC)c2ccccc21 (stereo not given),-29.4% (active)
11,CCCn1c(N)c(C(N)=O)sc1=S,94.9% (inactive)
12,C#C[C@]1(O)CC[C@H]2[C@@H]3CC=C4c5sc(-c6cccc(Br)c6)nc5CC[C@]4(C)[C@H]3CC[C@@]21C,77.9% (inactive)
13,CCNC(=O)Oc1ccc(/C(=C(/C)Cc2ccc(OC)cc2)c2ccc(OCCN3CCCCCC3)cc2)cc1,38.1% (inactive)
14,Cc1ccc(N2C(=O)C=CC2=O)cc1,63.2% (inactive)
15,CNC(=O)c1cc(Oc2cccc3nc(Nc4ccc(Oc5ccccc5)cc4)ccc23)ccn1,87.1% (inactive)
16,CCCCCCCC(=O)SCC/C=C/[C@@H]1CC(=O)NCc2nc(co2)C2=N[C@@](C)(CS2)C(=O)N[C@@H](C(C)C)C(=O)O1,8.71% (active)
17,CN1CCN=C1c1ccc(NC(=O)c2ccc(C(=O)Nc3ccc(C4=NCCN4C)cc3)cc2)cc1,91.2% (inactive)
18,C[C@@H](c1ccc2c(c1)[nH]c1ccc(Cl)cc12)c1nc2ccc(Cl)cc2[nH]1,0.0537% (active)
19,COc1ccc(/C=C(/C(=O)N2CCCCC2)c2cc(OC)c(OC)c(OC)c2)cc1,-17.5% (active)
20,CN(C)c1ccc(C2CC(c3ccccc3)=NN2/C=C2\SC(=O)NC2=O)cc1 (stereo not given),84.7% (inactive)
21,OC(c1cc(-c2cccc(Cl)c2)nc2ccccc12)C1CCCCN1 (stereo not given),-63.1% (active)
22,CN1CCN(CCOc2ccc(-c3cnc4c(-c5cccc(F)c5)cnn4c3)cc2)CC1,10.7% (inactive)
23,CC1CC(C)/C(=N/NC(N)=O)C(C(O)CC2CCC(=O)NC2=O)C1 (stereo not given),40.1% (inactive)
24,CC12CC(C#N)CCC1O2 (stereo not given),101% (inactive)
25,NS(=O)(=O)Oc1ccc(NC(=O)C2CCCCCC2)cc1,99.2% (inactive)
26,COc1ccc(N=N/N=c2\sc3cc(OC)ccc3n2C)cc1,102% (inactive)
27,O=C(Nc1ncc(Cc2cccc(C(F)(F)F)c2)s1)c1ccc(-n2cnnn2)cc1,70.8% (inactive)

row,Compound,growth
1,O=c1oc2c([nH]c3ccc4ccccc4c32)c2ccccc12,129% (inactive)
2,O=C1CCCN1C1CCN(Cc2cc3ccccc3[nH]c2=O)c2ccccc21 (stereo not given),95.6% (inactive)
3,COc1cc(-c2ccc[nH]2)[nH]c1/C=C1\N=C(C)C(CC(=O)OCC(C)(C)C)=C1C,-44.5% (active)
4,O=[N+]([O-])c1ccc(N=Nc2c(NNc3ccc([N+](=O)[O-])cn3)cc(S(=O)(=O)O)c3ccccc23)nc1,94.9% (inactive)
5,COC(=O)c1c2c(c(C)[n+]([O-])c1C)C(=O)C(NCc1ccc(F)cc1)=CC2=O,-51.5% (active)
6,Cn1nc(N)c2cc([C@@H]3Nc4ccc5[nH]ncc5c4[C@H]4C5CCC(C5)[C@@H]34)ccc21 (stereo not given in full),-16.6% (active)
7,CCOc1ccccc1-n1c(CN2CCN(C(=O)COc3ccc(CNCCCCCCN4C5CCCC4CC(OC(=O)Nc4cc(C)ccc4OC)C5)cc3)CC2)nc2ccccc2c1=O (stereo not given),-76% (active)
8,COc1ccc(Cn2cc3c(c2-c2ccc(O)cc2)CCc2cnoc2-3)cc1,4.87% (active)
9,CCN(CC)CCOc1ccccc1C,101% (inactive)
10,CCN(CC)CCOc1ccc(C2=C(c3ccccc3)CCc3cc(OC)ccc32)cc1,-54.4% (active)
11,O=C1C(Cl)=C(N/N=c2/[nH][nH]/c(=N/NC3=C(Cl)C(=O)c4ccccc4C3=O)c3ccccc23)C(=O)c2ccccc21,39.5% (inactive)
12,c1ccc(-c2n(Cc3ccc4ccccc4c3)c3ccccc3[n+]2Cc2ccc3ccccc3c2)cc1,-49.3% (active)
13,COc1ccc(C(=O)n2nc(/C=C/c3ccc(O)c(OC)c3)cc2/C=C/c2ccc(O)c(OC)c2)cc1,-15.6% (active)
14,CCOC(=O)c1cc(C(=O)c2ccc(OC)c(OC)c2)n2c1ccc1ccc3cccnc3c12,3.73% (active)
15,Ic1ccccc1I,94.1% (inactive)
16,COC(=O)c1cc(-c2ccc(S(C)(=O)=O)cc2)[nH]c1N/N=C/c1c(Cl)cccc1Cl,-22.3% (active)
17,COc1ccc(Cl)cc1Nc1nc(C(F)(F)F)ccc1C(=O)N/N=C/c1ccc(Cl)cc1,9.34% (active)
18,N#C/C(=C\c1ccc(Br)cc1)n1nnc2ccccc21,2.58% (active)
19,CCCCCCCNC(=O)CCCNc1ncnc2c1ncn2-c1cccc(C(C)O)c1 (stereo not given),24% (inactive)
20,C[C@H]1[C@H](C)CC[C@]2(C(=O)OCCCC[P+](c3ccccc3)(c3ccccc3)c3ccccc3)CC[C@]3(C)C(=CC[C@@H]4[C@@]5(C)CC[C@H](OC(=O)C(Cl)Cl)C(C)(C)[C@@H]5CC[C@]43C)[C@H]12,-54.3% (active)
21,CCOC(=O)c1c(C)nc(C)c(C(=O)OCC)c1-c1cccnc1,61.1% (inactive)
22,C=C1CCC2C3(C)COC(c4ccccc4)OC3CCC2(C)C1C/C=C1/C(=O)OCC1OC(C)=O (stereo not given),56% (inactive)
23,COc1ccncc1S(=O)(=O)NC(=O)Nc1ccc(Cl)c(Cl)c1,84.8% (inactive)
24,COc1ccc2c(c1)C(C)Cc1c(Cl)nc(C)nc1N2C (stereo not given),11.3% (inactive)
25,Clc1ccc(Nc2nnc(CNc3ccccc3)c3ccccc23)cc1,-13.4% (active)
26,COC(=O)[C@H]1CCCN1C(=O)[C@H]1CCCN1C(=O)[C@@H](Cc1c[nH]c2ccccc12)NC(=S)Nc1cc(C(F)(F)F)cc(C(F)(F)F)c1,31.2% (inactive)
